Data reported in PMC7156710, “The Sox2 transcription factor binds RNA”.

Assays:
Assay in all cases: fluorescence anisotropy; 10 mM Tris-HEPES pH 7.5, 8% Ficoll, 0.05% NP-40, 135 mM KCl, 15 mM NaCl, 1 mM DTT, 0.1 mg/mL BSA; 2 nM DNA or 3 nM RNA; low values mean tight binding
Conditions in all cases: protein: recombinant; tags: N-terminal His6 and thrombin site, not removed; label: FAM; only (+) strand given; dsDNA, one strand shown
[1] = molecular target: Sox2-HMG (His6 retained) E78A (Homo sapiens, UniProt P48431 38-121, E78A)
Outline: (§1)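 Sox2-HMG domains carrying alanine substitutions were generated by site-directed mutagenesis and purified on Ni-NTA with the His6 tag left in place. Each protein was titrated for at least 1 h in Tris-HEPES pH 7.5 binding buffer against fluorescein-labeled DNA at 2 nM or fluorescein-labeled RNA at 3 nM, and polarization was measured on a CLARIOstar from triplicate titrations, each read three times. Kaleidagraph was used to fit dissociation constants, which are given as the mutant-to-wild-type ratio.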

[2] = molecular target: Sox2-HMG (His6 retained) S72A (Homo sapiens, UniProt P48431 38-121, S72A)
Outline: as §1

[3] = molecular target: Sox2-HMG (His6 retained) E104A (Homo sapiens, UniProt P48431 38-121, E104A)
Outline: as §1

[4] = molecular target: Sox2-HMG (His6 retained) K58A (Homo sapiens, UniProt P48431 38-121, K58A)
Outline: as §1

[5] = molecular target: Sox2-HMG (His6 retained) H67A (Homo sapiens, UniProt P48431 38-121, H67A)
Outline: as §1

[6] = molecular target: Sox2-HMG (His6 retained) K42A (Homo sapiens, UniProt P48431 38-121, K42A)
Outline: as §1

[7] = molecular target: Sox2-HMG (His6 retained) M45A (Homo sapiens, UniProt P48431 38-121, M45A)
Outline: as §1

[8] = molecular target: Sox2-HMG (His6 retained) N63A (Homo sapiens, UniProt P48431 38-121, N63A)
Outline: as §1

[9] = molecular target: Sox2-HMG (His6 retained) K115A (Homo sapiens, UniProt P48431 38-121, K115A)
Outline: as §1

[10] = molecular target: Sox2-HMG (His6 retained) E70A (Homo sapiens, UniProt P48431 38-121, E70A)
Outline: as §1

[11] = molecular target: Sox2-HMG (His6 retained) K87A (Homo sapiens, UniProt P48431 38-121, K87A)
Outline: as §1

[12] = molecular target: Sox2-HMG (His6 retained) W79A (Homo sapiens, UniProt P48431 38-121, W79A)
Outline: as §1

[13] = molecular target: Sox2-HMG (His6 retained) E62A (Homo sapiens, UniProt P48431 38-121, E62A)
Outline: as §1

[14] = molecular target: Sox2-HMG (His6 retained) R114A (Homo sapiens, UniProt P48431 38-121, R114A)
Outline: as §1

[15] = molecular target: Sox2-HMG (His6 retained) S69A (Homo sapiens, UniProt P48431 38-121, S69A)
Outline: as §1

[16] = molecular target: Sox2-HMG (His6 retained) R96A (Homo sapiens, UniProt P48431 38-121, R96A)
Outline: as §1

[17] = molecular target: Sox2-HMG (His6 retained) R40A (Homo sapiens, UniProt P48431 38-121, R40A)
Outline: as §1

[18] = molecular target: Sox2-HMG (His6 retained) W51A (Homo sapiens, UniProt P48431 38-121, W51A)
Outline: as §1

[19] = molecular target: Sox2-HMG (His6 retained) S83A (Homo sapiens, UniProt P48431 38-121, S83A)
Outline: as §1

[20] = molecular target: Sox2-HMG (His6 retained) R111A (Homo sapiens, UniProt P48431 38-121, R111A)
Outline: as §1

[21] = molecular target: Sox2-HMG (His6 retained) E84A (Homo sapiens, UniProt P48431 38-121, E84A)
Outline: as §1

[22] = molecular target: Sox2-HMG (His6 retained) K95A (Homo sapiens, UniProt P48431 38-121, K95A)
Outline: as §1

[23] = molecular target: Sox2-HMG (His6 retained) F48A (Homo sapiens, UniProt P48431 38-121, F48A)
Outline: as §1

[24] = molecular target: Sox2-HMG (His6 retained) R74A (Homo sapiens, UniProt P48431 38-121, R74A)
Outline: as §1

[25] = molecular target: Sox2-HMG (His6 retained) Q61A (Homo sapiens, UniProt P48431 38-121, Q61A)
Outline: as §1

[26] = molecular target: Sox2-HMG (His6 retained) R88A (Homo sapiens, UniProt P48431 38-121, R88A)
Outline: as §1

[27] = molecular target: Sox2-HMG (His6 retained) K73A (Homo sapiens, UniProt P48431 38-121, K73A)
Outline: as §1

[28] = molecular target: Sox2-HMG (His6 retained) E86A (Homo sapiens, UniProt P48431 38-121, E86A)
Outline: as §1

[29] = molecular target: Sox2-HMG (His6 retained) R53A (Homo sapiens, UniProt P48431 38-121, R53A)
Outline: as §1

[30] = molecular target: Sox2-HMG (His6 retained) R113A (Homo sapiens, UniProt P48431 38-121, R113A)
Outline: as §1

[31] = molecular target: Sox2-HMG (His6 retained) T85A (Homo sapiens, UniProt P48431 38-121, T85A)
Outline: as §1

[32] = molecular target: Sox2-HMG (His6 retained) M49A (Homo sapiens, UniProt P48431 38-121, M49A)
Outline: as §1

[33] = molecular target: Sox2-HMG (His6 retained) R56A (Homo sapiens, UniProt P48431 38-121, R56A)
Outline: as §1

[34] = molecular target: Sox2-HMG (His6 retained) K80A (Homo sapiens, UniProt P48431 38-121, K80A)
Outline: as §1

[35] = molecular target: Sox2-HMG (His6 retained) Y110A (Homo sapiens, UniProt P48431 38-121, Y110A)
Outline: as §1

[36] = molecular target: Sox2-HMG (His6 retained) K103A (Homo sapiens, UniProt P48431 38-121, K103A)
Outline: as §1

[37] = molecular target: Sox2-HMG (His6 retained) K109A (Homo sapiens, UniProt P48431 38-121, K109A)
Outline: as §1

[38] = molecular target: Sox2-HMG (His6 retained) R43A (Homo sapiens, UniProt P48431 38-121, R43A)
Outline: as §1

[39] = molecular target: Sox2-HMG (His6 retained) R57A (Homo sapiens, UniProt P48431 38-121, R57A)
Outline: as §1

[40] = molecular target: Sox2-HMG (His6 retained) R98A (Homo sapiens, UniProt P48431 38-121, R98A)
Outline: as §1

[41] = molecular target: Sox2-HMG (His6 retained) N68A (Homo sapiens, UniProt P48431 38-121, N68A)
Outline: as §1

[42] = molecular target: Sox2-HMG (His6 retained) P112A (Homo sapiens, UniProt P48431 38-121, P112A)
Outline: as §1

[43] = molecular target: Sox2-HMG (His6 retained) N46A (Homo sapiens, UniProt P48431 38-121, N46A)
Outline: as §1

[44] = molecular target: Sox2-HMG (His6 retained) K65A (Homo sapiens, UniProt P48431 38-121, K65A)
Outline: as §1

[45] = molecular target: Sox2-HMG (His6 retained) H101A (Homo sapiens, UniProt P48431 38-121, H101A)
Outline: as §1

[46] = molecular target: Sox2-HMG (His6 retained) P64A (Homo sapiens, UniProt P48431 38-121, P64A)
Outline: as §1

[47] = molecular target: Sox2-HMG (His6 retained) M66A (Homo sapiens, UniProt P48431 38-121, M66A)
Outline: as §1

[48] = molecular target: Sox2-HMG (His6 retained) H105A (Homo sapiens, UniProt P48431 38-121, H105A)
Outline: as §1

Chain of Sox2-HMG (His6 retained) N63A (P48431 other isoform, or with tags, fused parts or gaps N63A | N63A N63A): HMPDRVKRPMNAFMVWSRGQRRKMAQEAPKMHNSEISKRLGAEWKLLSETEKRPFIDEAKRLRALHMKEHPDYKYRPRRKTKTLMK
Chain of Sox2-HMG (His6 retained) P112A (P48431 other isoform, or with tags, fused parts or gaps P112A | P112A P112A): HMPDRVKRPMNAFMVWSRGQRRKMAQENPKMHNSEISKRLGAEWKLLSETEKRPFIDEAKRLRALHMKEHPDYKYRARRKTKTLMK
Chain of Sox2-HMG (His6 retained) S69A (P48431 other isoform, or with tags, fused parts or gaps S69A | S69A S69A): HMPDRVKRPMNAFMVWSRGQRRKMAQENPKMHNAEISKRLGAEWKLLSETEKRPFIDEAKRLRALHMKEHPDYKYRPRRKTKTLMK
Chain of Sox2-HMG (His6 retained) R57A (P48431 other isoform, or with tags, fused parts or gaps R57A | R57A R57A): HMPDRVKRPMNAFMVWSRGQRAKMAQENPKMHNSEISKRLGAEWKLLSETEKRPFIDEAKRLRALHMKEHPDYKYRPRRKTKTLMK
Chain of Sox2-HMG (His6 retained) K73A (P48431 other isoform, or with tags, fused parts or gaps K73A | K73A K73A): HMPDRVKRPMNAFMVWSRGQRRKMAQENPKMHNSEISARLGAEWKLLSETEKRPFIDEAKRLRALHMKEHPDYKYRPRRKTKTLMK
Chain of Sox2-HMG (His6 retained) E62A (P48431 other isoform, or with tags, fused parts or gaps E62A | E62A E62A): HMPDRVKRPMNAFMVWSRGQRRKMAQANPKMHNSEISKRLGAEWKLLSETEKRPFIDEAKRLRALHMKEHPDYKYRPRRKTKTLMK
Chain of Sox2-HMG (His6 retained) E86A (P48431 other isoform, or with tags, fused parts or gaps E86A | E86A E86A): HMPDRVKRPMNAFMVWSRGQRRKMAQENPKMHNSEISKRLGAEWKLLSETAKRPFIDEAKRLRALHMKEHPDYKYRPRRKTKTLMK
Chain of Sox2-HMG (His6 retained) S72A (P48431 other isoform, or with tags, fused parts or gaps S72A | S72A S72A): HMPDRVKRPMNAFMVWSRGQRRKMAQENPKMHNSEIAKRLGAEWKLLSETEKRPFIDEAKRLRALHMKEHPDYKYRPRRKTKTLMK
Chain of Sox2-HMG (His6 retained) R96A (P48431 other isoform, or with tags, fused parts or gaps R96A | R96A R96A): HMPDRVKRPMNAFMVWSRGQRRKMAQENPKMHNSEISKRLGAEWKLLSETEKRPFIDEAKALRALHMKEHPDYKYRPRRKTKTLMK
Chain of Sox2-HMG (His6 retained) K80A (P48431 other isoform, or with tags, fused parts or gaps K80A | K80A K80A): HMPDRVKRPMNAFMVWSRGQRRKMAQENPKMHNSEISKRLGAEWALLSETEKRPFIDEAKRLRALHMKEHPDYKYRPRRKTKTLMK
Chain of Sox2-HMG (His6 retained) R53A (P48431 other isoform, or with tags, fused parts or gaps R53A | R53A R53A): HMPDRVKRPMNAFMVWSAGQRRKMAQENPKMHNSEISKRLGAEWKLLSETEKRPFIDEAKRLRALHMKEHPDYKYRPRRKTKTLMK
Chain of Sox2-HMG (His6 retained) E104A (P48431 other isoform, or with tags, fused parts or gaps E104A | E104A E104A): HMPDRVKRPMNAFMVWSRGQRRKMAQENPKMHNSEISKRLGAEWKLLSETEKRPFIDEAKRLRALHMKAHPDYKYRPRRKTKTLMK
Chain of Sox2-HMG (His6 retained) R98A (P48431 other isoform, or with tags, fused parts or gaps R98A | R98A R98A): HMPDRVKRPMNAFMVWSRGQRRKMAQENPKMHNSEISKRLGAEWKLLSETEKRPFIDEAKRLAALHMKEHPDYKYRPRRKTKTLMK
Chain of Sox2-HMG (His6 retained) E70A (P48431 other isoform, or with tags, fused parts or gaps E70A | E70A E70A): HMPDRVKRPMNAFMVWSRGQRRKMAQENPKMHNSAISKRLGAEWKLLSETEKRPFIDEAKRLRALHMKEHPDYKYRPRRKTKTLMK
Chain of Sox2-HMG (His6 retained) H105A (P48431 other isoform, or with tags, fused parts or gaps H105A | H105A H105A): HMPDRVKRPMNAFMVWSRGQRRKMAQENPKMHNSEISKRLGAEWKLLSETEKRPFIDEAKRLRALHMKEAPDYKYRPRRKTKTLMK
Chain of Sox2-HMG (His6 retained) T85A (P48431 other isoform, or with tags, fused parts or gaps T85A | T85A T85A): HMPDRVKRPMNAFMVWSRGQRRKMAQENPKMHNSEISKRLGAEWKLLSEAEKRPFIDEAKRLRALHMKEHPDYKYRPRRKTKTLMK
Chain of Sox2-HMG (His6 retained) K115A (P48431 other isoform, or with tags, fused parts or gaps K115A | K115A K115A): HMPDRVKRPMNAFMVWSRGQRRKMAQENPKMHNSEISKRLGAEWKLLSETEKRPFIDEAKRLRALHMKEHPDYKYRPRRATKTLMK
Chain of Sox2-HMG (His6 retained) P64A (P48431 other isoform, or with tags, fused parts or gaps P64A | P64A P64A): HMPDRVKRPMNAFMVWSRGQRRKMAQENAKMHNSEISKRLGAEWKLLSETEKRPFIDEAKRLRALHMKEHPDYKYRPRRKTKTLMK
Chain of Sox2-HMG (His6 retained) N46A (P48431 other isoform, or with tags, fused parts or gaps N46A | N46A N46A): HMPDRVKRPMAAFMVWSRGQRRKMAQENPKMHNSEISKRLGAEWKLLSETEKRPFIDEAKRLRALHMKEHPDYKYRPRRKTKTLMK
Chain of Sox2-HMG (His6 retained) K109A (P48431 other isoform, or with tags, fused parts or gaps K109A | K109A K109A): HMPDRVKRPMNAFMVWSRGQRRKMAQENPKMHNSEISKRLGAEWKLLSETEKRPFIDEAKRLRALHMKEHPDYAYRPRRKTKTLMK
Chain of Sox2-HMG (His6 retained) R40A (P48431 other isoform, or with tags, fused parts or gaps R40A | R40A R40A): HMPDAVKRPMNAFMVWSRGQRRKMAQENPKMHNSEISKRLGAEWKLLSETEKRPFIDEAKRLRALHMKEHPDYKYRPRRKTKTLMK
Chain of Sox2-HMG (His6 retained) R114A (P48431 other isoform, or with tags, fused parts or gaps R114A | R114A R114A): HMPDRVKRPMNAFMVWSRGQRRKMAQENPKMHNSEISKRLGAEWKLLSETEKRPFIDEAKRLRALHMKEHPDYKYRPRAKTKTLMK
Chain of Sox2-HMG (His6 retained) R43A (P48431 other isoform, or with tags, fused parts or gaps R43A | R43A R43A): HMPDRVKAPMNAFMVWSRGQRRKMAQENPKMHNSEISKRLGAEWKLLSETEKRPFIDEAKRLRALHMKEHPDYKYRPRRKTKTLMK
Chain of Sox2-HMG (His6 retained) F48A (P48431 other isoform, or with tags, fused parts or gaps F48A | F48A F48A): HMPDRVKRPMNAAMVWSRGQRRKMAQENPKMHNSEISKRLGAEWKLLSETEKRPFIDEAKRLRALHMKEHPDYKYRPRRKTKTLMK
Chain of Sox2-HMG (His6 retained) R113A (P48431 other isoform, or with tags, fused parts or gaps R113A | R113A R113A): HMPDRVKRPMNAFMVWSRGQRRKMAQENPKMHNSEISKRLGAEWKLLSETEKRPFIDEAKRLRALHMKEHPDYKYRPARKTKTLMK
Chain of Sox2-HMG (His6 retained) K103A (P48431 other isoform, or with tags, fused parts or gaps K103A | K103A K103A): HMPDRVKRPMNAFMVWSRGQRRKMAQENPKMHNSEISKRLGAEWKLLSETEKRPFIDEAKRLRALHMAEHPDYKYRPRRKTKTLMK
Chain of Sox2-HMG (His6 retained) Q61A (P48431 other isoform, or with tags, fused parts or gaps Q61A | Q61A Q61A): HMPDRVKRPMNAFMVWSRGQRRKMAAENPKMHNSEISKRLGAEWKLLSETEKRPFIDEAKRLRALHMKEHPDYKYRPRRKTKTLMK
Chain of Sox2-HMG (His6 retained) R74A (P48431 other isoform, or with tags, fused parts or gaps R74A | R74A R74A): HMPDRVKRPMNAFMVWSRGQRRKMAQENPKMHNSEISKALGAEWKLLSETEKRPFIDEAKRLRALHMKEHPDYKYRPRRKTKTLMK
Chain of Sox2-HMG (His6 retained) E84A (P48431 other isoform, or with tags, fused parts or gaps E84A | E84A E84A): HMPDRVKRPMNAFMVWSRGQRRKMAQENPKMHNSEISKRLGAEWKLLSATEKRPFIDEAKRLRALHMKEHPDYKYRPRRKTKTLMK
Chain of Sox2-HMG (His6 retained) M49A (P48431 other isoform, or with tags, fused parts or gaps M49A | M49A M49A): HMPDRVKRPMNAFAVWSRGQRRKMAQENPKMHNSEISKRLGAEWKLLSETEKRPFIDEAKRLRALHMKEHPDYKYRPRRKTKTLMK
Chain of Sox2-HMG (His6 retained) M66A (P48431 other isoform, or with tags, fused parts or gaps M66A | M66A M66A): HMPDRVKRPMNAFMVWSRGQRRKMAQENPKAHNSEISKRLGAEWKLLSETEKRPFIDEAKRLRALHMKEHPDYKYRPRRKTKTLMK
Chain of Sox2-HMG (His6 retained) H101A (P48431 other isoform, or with tags, fused parts or gaps H101A | H101A H101A): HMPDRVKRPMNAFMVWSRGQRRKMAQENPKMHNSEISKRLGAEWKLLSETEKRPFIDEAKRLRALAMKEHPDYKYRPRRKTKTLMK
Chain of Sox2-HMG (His6 retained) W79A (P48431 other isoform, or with tags, fused parts or gaps W79A | W79A W79A): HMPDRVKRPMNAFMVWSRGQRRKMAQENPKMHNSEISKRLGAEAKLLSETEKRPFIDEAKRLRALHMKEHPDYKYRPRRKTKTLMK
Chain of Sox2-HMG (His6 retained) Y110A (P48431 other isoform, or with tags, fused parts or gaps Y110A | Y110A Y110A): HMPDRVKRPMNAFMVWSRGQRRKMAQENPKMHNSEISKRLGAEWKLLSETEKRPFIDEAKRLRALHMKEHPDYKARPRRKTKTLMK
Chain of Sox2-HMG (His6 retained) E78A (P48431 other isoform, or with tags, fused parts or gaps E78A | E78A E78A): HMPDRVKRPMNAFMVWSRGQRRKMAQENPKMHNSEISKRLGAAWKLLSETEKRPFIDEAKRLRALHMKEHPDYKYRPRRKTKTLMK
Chain of Sox2-HMG (His6 retained) K87A (P48431 other isoform, or with tags, fused parts or gaps K87A | K87A K87A): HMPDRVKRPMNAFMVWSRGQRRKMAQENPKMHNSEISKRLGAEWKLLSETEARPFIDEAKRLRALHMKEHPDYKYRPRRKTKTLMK
Chain of Sox2-HMG (His6 retained) K95A (P48431 other isoform, or with tags, fused parts or gaps K95A | K95A K95A): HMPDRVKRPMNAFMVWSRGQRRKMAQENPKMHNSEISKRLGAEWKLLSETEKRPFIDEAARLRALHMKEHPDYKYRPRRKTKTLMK
Chain of Sox2-HMG (His6 retained) H67A (P48431 other isoform, or with tags, fused parts or gaps H67A | H67A H67A): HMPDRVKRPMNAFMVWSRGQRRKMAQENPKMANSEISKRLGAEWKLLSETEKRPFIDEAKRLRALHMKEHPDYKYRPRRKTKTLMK
Chain of Sox2-HMG (His6 retained) W51A (P48431 other isoform, or with tags, fused parts or gaps W51A | W51A W51A): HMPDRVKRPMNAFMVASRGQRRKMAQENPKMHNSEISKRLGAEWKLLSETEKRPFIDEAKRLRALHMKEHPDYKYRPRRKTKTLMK
Chain of Sox2-HMG (His6 retained) R111A (P48431 other isoform, or with tags, fused parts or gaps R111A | R111A R111A): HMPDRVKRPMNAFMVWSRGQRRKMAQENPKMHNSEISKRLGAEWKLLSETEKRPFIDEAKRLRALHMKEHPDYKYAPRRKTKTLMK
Chain of Sox2-HMG (His6 retained) K58A (P48431 other isoform, or with tags, fused parts or gaps K58A | K58A K58A): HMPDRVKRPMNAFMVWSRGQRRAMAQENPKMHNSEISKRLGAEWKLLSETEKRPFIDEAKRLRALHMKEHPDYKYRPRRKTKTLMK
Chain of Sox2-HMG (His6 retained) M45A (P48431 other isoform, or with tags, fused parts or gaps M45A | M45A M45A): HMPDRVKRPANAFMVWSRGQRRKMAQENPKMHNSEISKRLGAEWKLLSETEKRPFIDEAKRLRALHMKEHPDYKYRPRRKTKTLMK
Chain of Sox2-HMG (His6 retained) R56A (P48431 other isoform, or with tags, fused parts or gaps R56A | R56A R56A): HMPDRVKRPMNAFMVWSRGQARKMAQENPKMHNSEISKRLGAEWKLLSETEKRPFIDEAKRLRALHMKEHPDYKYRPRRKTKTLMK
Chain of Sox2-HMG (His6 retained) N68A (P48431 other isoform, or with tags, fused parts or gaps N68A | N68A N68A): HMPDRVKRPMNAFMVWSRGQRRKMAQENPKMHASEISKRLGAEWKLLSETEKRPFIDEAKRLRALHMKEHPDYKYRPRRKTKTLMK
Chain of Sox2-HMG (His6 retained) K42A (P48431 other isoform, or with tags, fused parts or gaps K42A | K42A K42A): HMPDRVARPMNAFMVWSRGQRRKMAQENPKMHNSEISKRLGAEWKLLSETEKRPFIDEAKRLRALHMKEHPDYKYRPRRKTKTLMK
Chain of Sox2-HMG (His6 retained) R88A (P48431 other isoform, or with tags, fused parts or gaps R88A | R88A R88A): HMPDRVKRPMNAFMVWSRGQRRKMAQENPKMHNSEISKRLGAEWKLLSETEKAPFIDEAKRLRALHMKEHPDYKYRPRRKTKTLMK

CGCGCCTTTGTTCCCGGGT
binding signal [1]: 2.2 ± 1 Kd(mutant)/Kd(WT) | binding signal [2]: 1.4 ± 0.4 Kd(mutant)/Kd(WT) | binding signal [3]: 1.1 ± 0.3 Kd(mutant)/Kd(WT) | binding signal [4]: 1.1 ± 0.5 Kd(mutant)/Kd(WT) | binding signal [5]: 2.4 ± 0.7 Kd(mutant)/Kd(WT) | binding signal [6]: 2.8 ± 1.8 Kd(mutant)/Kd(WT) | binding signal [7]: 1.4 ± 0.7 Kd(mutant)/Kd(WT) | binding signal [8]: 2.9 ± 1.4 Kd(mutant)/Kd(WT) | binding signal [9]: 5.8 ± 1 Kd(mutant)/Kd(WT) | binding signal [10]: 0.7 ± 0.4 Kd(mutant)/Kd(WT) | binding signal [11]: 9.3 ± 1.4 Kd(mutant)/Kd(WT) | binding signal [12]: 490 ± 20 Kd(mutant)/Kd(WT) | binding signal [13]: 0.6 ± 0.3 Kd(mutant)/Kd(WT) | binding signal [14]: 6.1 ± 2.2 Kd(mutant)/Kd(WT) | binding signal [15]: 1.1 ± 0.5 Kd(mutant)/Kd(WT) | binding signal [16]: 1.6 ± 1.1 Kd(mutant)/Kd(WT) | binding signal [17]: 2 ± 1.9 Kd(mutant)/Kd(WT) | binding signal [18]: 17 ± 2.8 Kd(mutant)/Kd(WT) | binding signal [19]: 0.9 ± 0.2 Kd(mutant)/Kd(WT) | binding signal [20]: 3 ± 0.8 Kd(mutant)/Kd(WT) | binding signal [21]: 1.6 ± 0.3 Kd(mutant)/Kd(WT) | binding signal [22]: 1.1 ± 1.1 Kd(mutant)/Kd(WT) | binding signal [23]: 420 ± 120 Kd(mutant)/Kd(WT) | binding signal [24]: 0.7 ± 0.4 Kd(mutant)/Kd(WT) | binding signal [25]: 0.6 ± 0.2 Kd(mutant)/Kd(WT) | binding signal [26]: 1.3 ± 0.7 Kd(mutant)/Kd(WT) | binding signal [27]: 3 ± 0.6 Kd(mutant)/Kd(WT) | binding signal [28]: 0.8 ± 0.1 Kd(mutant)/Kd(WT) | binding signal [29]: 0.7 ± 0.2 Kd(mutant)/Kd(WT) | binding signal [30]: 0.6 ± 0.5 Kd(mutant)/Kd(WT) | binding signal [31]: 2.8 ± 0.3 Kd(mutant)/Kd(WT) | binding signal [32]: 30 ± 5.4 Kd(mutant)/Kd(WT) | binding signal [33]: 190 ± 70 Kd(mutant)/Kd(WT) | binding signal [34]: 2.8 ± 0.9 Kd(mutant)/Kd(WT) | binding signal [35]: 7.5 ± 3.5 Kd(mutant)/Kd(WT) | binding signal [36]: 1.4 ± 1.3 Kd(mutant)/Kd(WT) | binding signal [37]: 3.2 ± 0.8 Kd(mutant)/Kd(WT) | binding signal [38]: 8.5 ± 2.2 Kd(mutant)/Kd(WT) | binding signal [39]: 0.8 ± 0.3 Kd(mutant)/Kd(WT) | binding signal [40]: 0.8 ± 0.5 Kd(mutant)/Kd(WT) | binding signal [41]: 1.1 ± 0.5 Kd(mutant)/Kd(WT) | binding signal [42]: 2.7 ± 1.2 Kd(mutant)/Kd(WT) | binding signal [43]: 15 ± 8.4 Kd(mutant)/Kd(WT) | binding signal [44]: 8.5 ± 1 Kd(mutant)/Kd(WT) | binding signal [45]: 1.9 ± 0.2 Kd(mutant)/Kd(WT) | binding signal [46]: 2.6 ± 0.1 Kd(mutant)/Kd(WT) | binding signal [47]: 1.8 ± 0.9 Kd(mutant)/Kd(WT) | binding signal [48]: 1.7 ± 1.9 Kd(mutant)/Kd(WT)
